Reference: PubChem BioAssay (Tox21)
Records with an inconclusive call do not appear. Activity calls are given as the source filed them. Unless noted, the call rests on the fitted dose curve.

Experiments:
[1] = qHTS assay to identify small molecule agonists of the peroxisome proliferator-activated receptor delta (PPARd) signaling pathway - cell viability counter screen (AID 743211; active means well fitted curve in the direction sought with a large enough effect in the repeat runs; an effect the other way counts as inactive or inconclusive; further: nearly all actives have a fitted effect of over 55% in size)
In short: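 Multiplexed format: after the 2 h room-temperature LiveBLAzer B/G FRET step, CellTiter-Glo was added to the same wells. Luminescence after 30 min gave cell viability; compound exposure was 17 h at 37C.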

[2] = molecular target: Peroxisome proliferator-activated receptor delta (Homo sapiens) (UniProt Q03181); assay: qHTS assay to identify small molecule agonists of the peroxisome proliferator-activated receptor delta (PPARd) signaling pathway (AID 743212)
Peroxisome proliferator-activated receptor delta (Homo sapiens), sequence (Q03181 whole entry, looked up): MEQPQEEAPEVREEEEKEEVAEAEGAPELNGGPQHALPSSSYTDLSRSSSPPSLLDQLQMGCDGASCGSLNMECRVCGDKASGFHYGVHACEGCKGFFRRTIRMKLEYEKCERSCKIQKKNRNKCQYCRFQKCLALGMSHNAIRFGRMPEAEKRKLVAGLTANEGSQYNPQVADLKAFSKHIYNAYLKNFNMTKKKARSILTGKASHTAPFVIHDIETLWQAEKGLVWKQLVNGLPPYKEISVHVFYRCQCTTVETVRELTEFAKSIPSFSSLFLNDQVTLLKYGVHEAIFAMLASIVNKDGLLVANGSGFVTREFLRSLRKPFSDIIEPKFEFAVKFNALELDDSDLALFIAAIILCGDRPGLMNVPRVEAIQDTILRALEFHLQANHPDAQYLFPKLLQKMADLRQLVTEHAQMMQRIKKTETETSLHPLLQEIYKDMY
In short: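 Cells expressing a UAS-driven beta-lactamase reporter (PPARd-bla HEK293H) were given test compounds after a 5 h settle and kept at 37 C. Reporter activity was then measured as FRET fluorescence using LiveBLAzer B/G substrate.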

[3] = molecular target: Peroxisome proliferator-activated receptor delta (Homo sapiens) (UniProt Q03181); assay: qHTS assay to identify small molecule antagonists of the peroxisome proliferator-activated receptor delta (PPARd) signaling pathway (AID 743215; active means well fitted inhibition curve with a large enough effect in the signal ratio in the repeat runs, not every such curve was filed as active; the % refers to the signal ratio; further: series mostly up to about 62 µM)
In short: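 HEK293H GeneBLAzer PPARd UAS-bla reporter cells; cpd + L165041 300 nM final, 17 h 37 C; LiveBLAzer B/G FRET substrate 2 h RT; fluorescence intensity read-out. Antagonist mode.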

[4] = qHTS assay to identify small molecule agonists of the farnesoid-X-receptor (FXR) signaling pathway - cell viability counter screen (AID 743218; active means well fitted curve in the direction sought with a large enough effect in the repeat runs; an effect the other way counts as inactive or inconclusive; further: nearly all actives have a fitted effect of over 45% in size)
In short: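 Luminescence from CellTiter-Glo, read after 30 min at RT, reports viability of GeneBLAzer FXR-UAS-bla HEK 293T cells treated 16 h with compounds in the wells used for the beta-lactamase reporter.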

[5] = qHTS assay to identify small molecule antagonists of the farnesoid-X-receptor (FXR) signaling pathway - cell viability counter screen (AID 743221; active means well fitted cell-killing curve with a large enough effect in the repeat runs, not every such curve was filed as active; further: nearly all actives have a fitted effect of over 50% in size)
In short: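 CellTiter-Glo, 30 min RT, luminescence; same wells as the LiveBLAzer FRET read. Cells: FXR-UAS-bla HEK 293T. Treatment: compound with chenodeoxycholic acid 50 uM final, 16 h at 37 C.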

[6] = molecular target: Vitamin D3 receptor (Homo sapiens) (UniProt P11473); assay: qHTS assay to identify small molecule agonists of the vitamin D receptor (VDR) signaling pathway (AID 743222)
Vitamin D3 receptor (Homo sapiens), sequence (P11473 whole entry, looked up): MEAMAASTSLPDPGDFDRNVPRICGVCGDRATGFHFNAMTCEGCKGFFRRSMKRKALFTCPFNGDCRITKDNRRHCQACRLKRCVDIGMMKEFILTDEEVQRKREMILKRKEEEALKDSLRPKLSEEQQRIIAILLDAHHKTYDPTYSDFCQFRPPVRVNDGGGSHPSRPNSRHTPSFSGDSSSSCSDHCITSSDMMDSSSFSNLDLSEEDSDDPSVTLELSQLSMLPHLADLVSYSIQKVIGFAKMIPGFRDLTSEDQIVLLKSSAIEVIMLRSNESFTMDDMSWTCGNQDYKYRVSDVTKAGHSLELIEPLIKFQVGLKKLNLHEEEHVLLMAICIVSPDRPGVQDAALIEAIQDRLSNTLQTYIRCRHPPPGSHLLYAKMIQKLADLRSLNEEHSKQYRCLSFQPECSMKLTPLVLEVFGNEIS
In short: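 Beta-lactamase reporter readout (LiveBLAzer B/G FRET, 2 h RT) in VDR-bla cells after 16 h compound treatment at 37C, 5% CO2; cells pre-incubated 4 h before pin transfer of DMSO solutions.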

[7] = molecular target: Vitamin D3 receptor (Homo sapiens) (UniProt P11473); assay: qHTS assay to identify small molecule antagonists of the vitamin D receptor (VDR) signaling pathway (AID 743223; active means well fitted inhibition curve with a large enough effect in the signal ratio in the repeat runs, not every such curve was filed as active; the % refers to the signal ratio)
In short: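 After VDR-bla cells are plated and left 4 h at 37C, DMSO-dissolved compounds and 3 nM (final) calcitriol agonist are added. Incubation continues 16 h at 37C; FRET beta-lactamase substrate then develops 2 h at room temperature.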

[8] = qHTS assay to identify small molecule agonists of the vitamin D receptor (VDR) signaling pathway - cell viability counter screen (AID 743224; active means well fitted curve in the direction sought with a large enough effect in the repeat runs; an effect the other way counts as inactive or inconclusive; further: series mostly up to about 63 µM; nearly all actives have a fitted effect of over 50% in size)
In short: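 Cytotoxicity counter screen: VDR-bla cells, 16 h compound exposure at 37C, 5% CO2; CellTiter-Glo luminescence, 30 min RT, same wells as bla read.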

[9] = qHTS assay to identify small molecule antagonists of the vitamin D receptor (VDR) signaling pathway - cell viability counter screen (AID 743225; active means well fitted curve in the direction sought with a large enough effect in the repeat runs; an effect the other way counts as inactive or inconclusive; further: nearly all actives have a fitted effect of over 50% in size)
In short: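 Cytotoxicity toward the VDR-bla HEK 293T line was scored by ATP-based CellTiter-Glo luminescence, read in the wells already used for the beta-lactamase readout after 16 h compound treatment under 3 nM 1-alpha,25-dihydroxyvitamin D3 stimulation.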

[10] = qHTS assay to identify small molecule agonists of the NFkB signaling pathway (AID 1159509; active means well fitted curve in the direction sought with a large enough effect in the signal ratio in the repeat runs, not every such curve was filed as active; the % refers to the signal ratio; further: series mostly up to about 61 µM)
In short: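 Agonist activity was read as beta-lactamase-driven FRET change (460 and 530 nm emission, 405 nm excitation) following 1.5 hr substrate loading at room temperature. Beforehand, ME-180 NFkB-bla reporter cells were treated with compounds for 5 hr at 37 C.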

[11] = qHTS assay to identify small molecule agonists of the NFkB signaling pathway - cell viability counter screen (AID 1159515); further: series mostly up to about 61 µM; nearly all actives have a fitted effect of over 55% in size
In short: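 ME-180 NFkB-bla cells, 2,000/well; overnight attach; compound 5 hr, 37 C/5% CO2; LiveBLAzer substrate 1.5 hr RT; then CellTiter-Glo in same wells, 30 min RT, luminescence read.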

[12] = qHTS assay to identify small molecule agonists of the endoplasmic reticulum stress response signaling pathway (AID 1159516; active means well fitted activation curve with a large enough effect in the signal ratio in the repeat runs, not every such curve was filed as active; the % refers to the signal ratio)
In short: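 HeLa ESRE-bla reporter line; cpd 5 h, 37 C/5% CO2; LiveBLAzer B/G FRET substrate 2 h RT; ex 405, em 460/530 nm.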

[13] = qHTS assay to identify small molecule agonists of the endoplasmic reticulum stress response signaling pathway - cell viability counter screen (AID 1159517);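 further: HeLa cells carrying an ER stress response element beta-lactamase reporter; series mostly up to about 61 µM; nearly all actives have a fitted effect of over 50% in size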
In short: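 Cpd-treated ESRE-bla HeLa (5 hr, 37 C) → LiveBLAzer 2 hr RT → CellTiter-Glo 30 min RT → luminescence.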

[14] = qHTS assay to identify small molecule antagonists of the retinoid-related orphan receptor gamma (ROR-gamma) signaling pathway - cell viability counter screen (AID 1159520; active means well fitted curve in the direction sought with a large enough effect in the repeat runs; an effect the other way counts as inactive or inconclusive; further: nearly all actives have a fitted effect of over 50% in size)
In short: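 Tet-on ROR gamma CHO cells (1,000/well) were plated 4 hr, given compounds in DMSO for 2 hr at 37 C, then induced with 1 uM final doxycycline for 16 hr. Viability was read as ATP by CellTiter-Glo luminescence after 30 min.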

[15] = qHTS assay to identify small molecule agonists of the AP-1 signaling pathway - cell viability counter screen (AID 1159525); further: nearly all actives have a fitted effect of over 55% in size
In short: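 Each titration point was normalised to DMSO and tetra n-octyl ammonium bromide controls. The read was Cell Titer Glo luminescence after 30 min at RT, following 5 h compound exposure of ME-180 AP-1-bla cells at 37 °C.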

[16] = qHTS assay to identify small molecule agonists of the AP-1 signaling pathway (AID 1159526)
[17] = qHTS assay to identify small molecule antagonists of the peroxisome proliferator-activated receptor delta (PPARd) signaling pathway - cell viability counter screen (AID 743213; active means well fitted curve in the direction sought with a large enough effect in the repeat runs; an effect the other way counts as inactive or inconclusive; further: nearly all actives have a fitted effect of over 50% in size)
In short: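 Agonist-stimulated (L165041, 300 nM final) HEK293H PPARd UAS-bla cells are exposed to compounds for 17 h at 37 C, and ATP-based luminescence (CellTiter-Glo) from the same wells reports cytotoxicity.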

[18] = molecular target: Bile acid receptor (Homo sapiens) (UniProt Q96RI1); assay: qHTS assay to identify small molecule antagonists of the farnesoid-X-receptor (FXR) signaling pathway (AID 743217; active means well fitted inhibition curve with a large enough effect in the signal ratio in the repeat runs, not every such curve was filed as active; the % refers to the signal ratio)
Bile acid receptor (Homo sapiens), sequence (Q96RI1 whole entry, looked up): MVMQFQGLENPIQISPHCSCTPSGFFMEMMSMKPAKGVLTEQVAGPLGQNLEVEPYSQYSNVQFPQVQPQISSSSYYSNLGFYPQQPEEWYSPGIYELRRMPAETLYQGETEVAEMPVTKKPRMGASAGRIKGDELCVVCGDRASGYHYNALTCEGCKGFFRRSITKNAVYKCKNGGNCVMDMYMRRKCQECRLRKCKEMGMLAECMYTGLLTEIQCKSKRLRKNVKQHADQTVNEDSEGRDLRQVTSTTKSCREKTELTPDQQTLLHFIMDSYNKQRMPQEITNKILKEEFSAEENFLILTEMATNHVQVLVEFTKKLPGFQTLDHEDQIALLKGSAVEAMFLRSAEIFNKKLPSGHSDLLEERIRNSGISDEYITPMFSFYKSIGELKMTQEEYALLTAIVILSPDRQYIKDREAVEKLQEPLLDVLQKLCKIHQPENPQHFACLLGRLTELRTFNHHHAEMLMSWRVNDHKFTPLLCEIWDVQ
In short: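 Read-out: beta-lactamase FRET fluorescence (LiveBLAzer B/G substrate, 2 h, room temperature) in GeneBLAzer FXR-UAS-bla HEK 293T cells. Compounds were co-dosed with 50 uM chenodeoxycholic acid (final) and incubated 16 h at 37 °C.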

[19] = molecular target: Bile acid receptor (Homo sapiens) (UniProt Q96RI1); assay: qHTS assay to identify small molecule agonists of the farnesoid-X-receptor (FXR) signaling pathway (AID 743220; active means well fitted activation curve with a large enough effect in the signal ratio in the repeat runs, not every such curve was filed as active; the % refers to the signal ratio)
In short: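 FXR-UAS-bla HEK 293T cells carrying a UAS-driven beta-lactamase reporter were plated for 5 h at 37C/5% CO2, then exposed to DMSO-dissolved Tox21 10K compounds for 16 h at 37C. A LiveBLAzer B/G FRET substrate was loaded for 2 h at room temperature before fluorescence reading.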

Measured: Potency

CC(C)C(=O)O
inactive: [1] | [2] | [3] | [4] | [5] | [6] | [7] | [8] | [9] | [10] | [11] | [12] | [13] | [14] | [15] | [16]

CC(=O)Nc1ccccc1C
inactive: [1] | [2] | [17] | [3] | [4] | [5] | [6] | [10] | [11] | [12] | [13] | [14] | [15] | [16]

CCCCCCCCCOC(C)=O
inactive: [1] | [2] | [17] | [3] | [18] | [4] | [19] | [5] | [6] | [7] | [8] | [9] | [10] | [11] | [12] | [13] | [14] | [15] | [16]

CN(C(=O)C(Cl)Cl)c1ccc(OC(=O)c2ccco2)cc1
inactive: [1] | [2] | [17] | [3] | [18] | [4] | [19] | [5] | [6] | [8] | [9] | [10] | [11] | [12] | [13] | [14] | [15] | [16]

CC(C)(C)C(=O)C(Oc1ccc(Cl)cc1)n1ccnc1 (configuration not stated)
inactive: [1] | [2] | [17] | [3] | [18] | [4] | [19] | [5] | [8] | [9] | [10] | [11] | [12] | [13] | [14] | [15] | [16]

NCC1CCCC(CN)C1 (configuration not stated)
inactive: [1] | [2] | [17] | [3] | [18] | [4] | [19] | [5] | [6] | [8] | [9] | [10] | [11] | [12] | [13] | [14] | [15] | [16]

O=C1NCCN1
inactive: [1] | [2] | [17] | [3] | [18] | [4] | [19] | [5] | [6] | [7] | [8] | [9] | [10] | [11] | [12] | [13] | [14] | [15] | [16]

Nc1ccc(S(=O)(=O)O)c(N)c1
inactive: [1] | [2] | [17] | [3] | [4] | [5] | [6] | [7] | [8] | [10] | [11] | [12] | [13] | [14] | [15] | [16]

CCOC(=O)c1ccccc1OC
inactive: [1] | [2] | [17] | [3] | [4] | [5] | [6] | [7] | [8] | [9] | [10] | [11] | [12] | [13] | [14] | [15] | [16]

CCC(C)(C)C1CCC(O)CC1 (configuration not stated)
inactive: [1] | [2] | [17] | [3] | [4] | [5] | [6] | [8] | [9] | [10] | [11] | [12] | [13] | [14] | [15] | [16]

CCC(C)(O)CCC=C(C)C (configuration not stated)
inactive: [1] | [2] | [17] | [3] | [4] | [5] | [6] | [7] | [8] | [9] | [10] | [11] | [12] | [13] | [14] | [15] | [16]

CCn1nc(C)c2c1C(=O)NCC(c1ccc(O)cc1)=N2
inactive: [1] | [2] | [17] | [4] | [5] | [6] | [8] | [9] | [10] | [11] | [12] | [13] | [14] | [15] | [16]

O=C(O)c1ccccc1NCCc1ccccc1
inactive: [1] | [2] | [17] | [3] | [5] | [7] | [8] | [9] | [10] | [11] | [12] | [13] | [14] | [15] | [16]

CC(=O)OCC(=O)[C@H]1CC[C@H]2[C@@H]3CCC4=CC(=O)CC[C@]4(C)[C@H]3CC[C@]12C
inactive: [1] | [2] | [17] | [18] | [4] | [19] | [5] | [6] | [7] | [8] | [9] | [10] | [11] | [12] | [13] | [14] | [15] | [16]

Cc1ccc(S(=O)(=O)NC2CCCCC2)cc1
inactive: [1] | [2] | [17] | [3] | [18] | [4] | [19] | [5] | [8] | [9] | [10] | [11] | [12] | [13] | [14] | [15] | [16]
